We go through 19 compounds from PubChem BioAssay (EPA / NIEHS).

Inconclusive results are not listed. The source made the active and inactive calls. Rule for the calls, unless noted: active = hit-call score of the fitted dose curve at least 0.9, where 1 is the maximum; inactive = score below 0.9.

A short description of experiment [1]: CCTE_Simmons_MITO_basal_resp_rate: CCTE's HepG2 Seahorse XF Respirometric Screening Assay at Basal Respiratory State, Simmons Lab (AID 2284001). To be noted: actives raise or lower the signal. The gist of the method:
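Readout is oxygen consumption rate after test compound injection, measured by Seahorse XF in HepG2 cells. Seven concentrations from 125 nM up to 100 uM final are tested, and activity in either direction is fitted against DMSO.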

A short description of experiment [2]: CCTE_Simmons_MITO_max_resp_rate: CCTE's HepG2 Seahorse XF Respirometric Screening Assay at Maximal Respiratory State [uncoupled], Simmons Lab (AID 2284002). The settings on record: actives raise or lower the signal. In a few lines: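 HepG2, Seahorse XF96, maximal OCR post-FCCP. Cpd 125 nM–100 uM final (7 conc), n=3 biological. Kinetic reads every 6 min (3 min mix/3 min measure) over 72 min; fit bidirectional vs DMSO.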

A short description of experiment [3]: CCTE_Simmons_MITO_inhib_resp_rate: CCTE's HepG2 Seahorse XF Respirometric Screening Assay at Inhibited Respiratory State [full ETC block], Simmons Lab (AID 2284006). The settings on record: actives raise or lower the signal. In a few lines:
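Seahorse respirometry, HepG2, 72 min total, 6-min mix/measure cycles. Cpd 125 nM–100 uM final ×7, n=3 biological. Sequential FCCP, rotenone/antimycin A; inhibited-respiration OCR, bidirectional fit vs DMSO.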

The nature of experiment [4]: CCTE_Simmons_MITO_viability: CellTiter-Glo Viability Assessment for CCTE's HepG2 Seahorse XF Respirometric Screening Assay [post-hoc], Simmons Lab (AID 2284007; active = hit-call score of the fitted dose curve at least 0.9, where 1 is the maximum). In a few lines:
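Cytotoxicity readout: ATP quantitation via luciferase in HepG2 cells treated 90 min with seven titrated concentrations (125 nM to 100 uM, final). Curves fitted relative to DMSO negative control, three biological replicates per concentration.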
For orientation: ATP-based viability assays read luminescence as a measure of living cells.

Experiment [5] is described as follows: CCTE_Harrill_HTTr_Viability_MCF7: CCTE's 6-hour Cell Viability Assessment for the High-Throughput Transcriptomics (HTTr) Platform, in MCF-7 cells cultured in DMEM + 10% fetal bovine serum, Harrill Lab (AID 2284010). The gist of the method: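 Read-out is propidium iodide gain of signal by high-content imaging, reflecting membrane integrity loss. Measurements are taken 6 h after dosing, eight concentrations per chemical, with DMSO serving as baseline for bidirectional curve fitting.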

A short description of experiment [6]: CCTE_Harrill_HTTr_Apoptosis_MCF7: CCTE's 6-hour Apoptosis Assessment for the High-Throughput Transcriptomics (HTTr) Platform, in MCF-7 cells cultured in DMEM + 10% fetal bovine serum, Harrill Lab (AID 2284011). In a few lines:
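Read-out: CellEvent Caspase 3/7 Green signal by high content imaging, gain-of-signal indicating apoptosis. MCF-7 cells, DMEM + 10% FBS, eight-point dilution series, 6 h exposure. Curves fitted bidirectionally relative to DMSO negative control.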

The nature of experiment [7]: CCTE_Harrill_HTTr_CellCount_MCF7: CCTE's Cell Proliferation Assessment for the High-Throughput Transcriptomics (HTTr) Platform, Harrill Lab (AID 2284012; active = hit-call score of the fitted dose curve at least 0.9, where 1 is the maximum;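 note: cells exposed to compound for six hours; intended direction is loss of nuclei count meaning fewer cells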). In a few lines:
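Cell count served as viability reporter: loss of Hoechst-stained nuclei, counted by high content imaging, marks decreased growth or survival. Exposure was 6 h in MCF-7 cells across eight concentrations, with DMSO as baseline.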

Experiment [8] can be described thus: CCTE_Shafer_MEA_acute_spike_number: CCTE's Neural Acute Assay for Total Number of Spikes, Shafer Lab (AID 2284008). In a few lines: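 Rat cortical cultures, DIV 13/15, 37 C. 40 min baseline rec, cpd 0.03-40 uM, 40 min post-dose rec. Band-pass 300-5000 Hz, spike threshold 8x rms; % change in spike count per well, DMSO neg ctrl, loss-of-signal fit.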
The nature of experiment [9]: CCTE_Shafer_MEA_acute_firing_rate_mean: CCTE's Neural Acute Assay for Mean Firing Rate, Shafer Lab (AID 2284009).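 Note: analyzed for loss of signal so actives lower firing rate relative to DMSO.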 In a few lines:
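Spontaneous spiking of primary rat cortical networks, DIV 13/15, 37 C. Compound 0.03-40 uM, n ≥3 wells; 40 min baseline vs 40 min treated. Endpoint fitted in loss-of-signal direction against DMSO.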

Experiment [10] can be described thus: CCTE_Shafer_MEA_acute_burst_number: CCTE's Neural Acute Assay for Single-Electrode Bursts, Shafer Lab (AID 2284013). In a few lines: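 Burst totals were derived with adaptive spike detection (8x rms threshold) on filtered signals from rat cortical cultures; change relative to pre-treatment baseline after 40-min compound exposure (0.03-40 uM) was fitted in the negative direction against DMSO.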

Experiment [11] has as its target Nucleoli Translocation, AR (gene 367) (UniProt P10275). Kind of experiment: UPITT_HCI_U2OS_AR_TIF2_Nucleoli_Antagonist: University of Pittsburgh U2OS Androgen Receptor-Transcriptional Intermediary Factor 2 (AR-TIF2) Antagonism High Content Imaging Assay for Nucleoli Translocation (AID 2283997; active = hit-call score of the fitted dose curve at least 0.9, where 1 is the maximum). The gist of the method:
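An antagonist-mode imaging screen: engineered U2OS (AR-RFP, TIF2-GFP) exposed to 20 uM compound, 0.2% DMSO. Activity reflects nucleolar red fluorescence change relative to DHT baseline.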

The target is the same in experiment [12]. The experiment can be described thus: UPITT_HCI_U2OS_AR_TIF2_Nucleoli_Agonist: University of Pittsburgh U2OS Androgen Receptor-Transcriptional Intermediary Factor 2 (AR-TIF2) Agonism High Content Imaging Assay for Nucleoli Translocation (AID 2283998; active = hit-call score of the fitted dose curve at least 0.9, where 1 is the maximum). The gist of the method:
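RFP-AR / GFP-TIF2 cells; cpds diluted in serum-free medium; single-point screen 20 uM final (0.2% DMSO), actives confirmed in triplicate; conc-response 0.195–50 uM final (0.5% DMSO). Readout: nucleolar red fluorescence, positive direction vs DMSO.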

For experiment [13], the target named is Ratio of Nucleoli Translocation and Cytoplasm, AR (gene 367) (UniProt P10275). The experiment can be described thus: UPITT_HCI_U2OS_AR_TIF2_Nucleoli_Cytoplasm_Ratio_Antagonist: University of Pittsburgh U2OS Androgen Receptor-Transcriptional Intermediary Factor 2 (AR-TIF2) Antagonism High Content Imaging Assay for Ratio of Nucleoli Translocation and Cytoplasm (AID 2283999; active = hit-call score of the fitted dose curve at least 0.9, where 1 is the maximum;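 note: antagonists lower the DHT-driven ratio of nucleolar to cytoplasmic red signal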). In a few lines:
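Compounds were added to U2OS cells carrying red-fluorescent AR and green-fluorescent TIF2, first at 20 uM, with hits confirmed in triplicate and titrated from 0.195 to 50 uM. Nucleolar versus cytoplasmic AR-RFP fluorescence was then quantified by imaging, with analysis relative to DHT.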

For experiment [14] the target is unchanged. Kind of experiment: UPITT_HCI_U2OS_AR_TIF2_Nucleoli_Cytoplasm_Ratio_Agonist: University of Pittsburgh U2OS Androgen Receptor-Transcriptional Intermediary Factor 2 (AR-TIF2) Agonism High Content Imaging Assay for Ratio of Nucleoli Translocation and Cytoplasm (AID 2284000; active = hit-call score of the fitted dose curve at least 0.9, where 1 is the maximum;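 note: hits raise the red nucleolar to cytoplasm ratio above vehicle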). The gist of the method:
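Primary screen at 20 uM final (0.2% DMSO), then triplicate confirmation and dose-response from 0.195 to 50 uM final (0.5% DMSO). Cells: U2OS with AR-RFP and TIF2-GFP. Endpoint is the nucleoli/cytoplasm red-fluorescence ratio, gain-of-signal vs DMSO.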

The subject of experiment [15] is DIO1 (gene 1733). The experiment can be described thus: CCTE_GLTED_hDIO1: CCTE's human Deiodinase 1 (DIO1) Inhibition Assay, Great Lakes Toxicology and Ecology Division (GLTED) Lab (AID 2283987; active = hit-call score of the fitted dose curve at least 0.9, where 1 is the maximum;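 note: isolated human DIO1 enzyme in a cell-free setup rather than cells; enzyme activity read as free iodide liberated from substrate via Sandell-Kolthoff colorimetry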). The gist of the method: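 Steps: human DIO1 enzyme plus test chemical, 3 h incubation; free iodide then quantified in a second Sandell-Kolthoff step by absorbance. DMSO served as negative control and baseline.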

Sequence of Nucleoli Translocation, AR (gene 367) (P10275 whole entry, looked up): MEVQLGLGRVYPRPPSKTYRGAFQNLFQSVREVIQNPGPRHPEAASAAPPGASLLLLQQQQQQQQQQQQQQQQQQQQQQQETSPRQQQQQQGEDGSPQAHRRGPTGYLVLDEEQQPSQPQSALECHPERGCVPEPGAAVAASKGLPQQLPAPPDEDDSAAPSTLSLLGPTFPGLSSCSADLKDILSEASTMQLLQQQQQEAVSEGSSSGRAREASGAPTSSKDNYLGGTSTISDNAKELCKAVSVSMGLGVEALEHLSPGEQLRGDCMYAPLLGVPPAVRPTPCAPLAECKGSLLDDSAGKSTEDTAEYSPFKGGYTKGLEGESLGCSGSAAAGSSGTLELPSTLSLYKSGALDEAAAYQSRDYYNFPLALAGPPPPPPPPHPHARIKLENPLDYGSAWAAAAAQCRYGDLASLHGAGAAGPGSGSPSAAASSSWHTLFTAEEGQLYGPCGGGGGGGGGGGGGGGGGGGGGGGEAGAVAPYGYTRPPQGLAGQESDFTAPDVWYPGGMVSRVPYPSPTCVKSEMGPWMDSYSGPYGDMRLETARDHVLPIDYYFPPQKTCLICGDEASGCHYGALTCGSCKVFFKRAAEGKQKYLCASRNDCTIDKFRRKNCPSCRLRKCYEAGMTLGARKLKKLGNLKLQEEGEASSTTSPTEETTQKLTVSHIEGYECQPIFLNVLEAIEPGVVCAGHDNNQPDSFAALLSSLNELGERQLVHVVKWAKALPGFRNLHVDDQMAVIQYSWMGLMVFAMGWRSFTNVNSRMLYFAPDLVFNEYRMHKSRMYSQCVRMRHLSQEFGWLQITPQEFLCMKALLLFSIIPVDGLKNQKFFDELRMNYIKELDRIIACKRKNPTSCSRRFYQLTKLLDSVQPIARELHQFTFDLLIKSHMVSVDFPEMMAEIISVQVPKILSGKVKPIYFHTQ
Sequence of Ratio of Nucleoli Translocation and Cytoplasm, AR (gene 367) (P10275 whole entry, looked up): as above

The term AC50 denotes the concentration giving half of the maximal activity seen. For the compound `O=C(NO)C1(NS(=O)(=O)c2ccc(Oc3ccc(F)cc3)cc2)CCOCC1`, the results for the concentration at half-maximal activity (AC50) in [1] and in [2] were 39.2 µM (active) and 31.2 µM (active), respectively. Moreover, the outcome in [3], in [4], in experiment [5], in experiment [6] and in experiment [7] was inactive.

Regarding `O=S(=O)(O)c1ccc(N=Nc2c(O)ccc3cc(S(=O)(=O)O)ccc23)cc1`, the compound was classed as inactive in [8], in experiment [9], in [6], in experiment [7] and in experiment [10].

`Cc1nccn1-c1ccc(Sc2cccc(C3(C(N)=O)CCOCC3)c2)cc1`: the AC50 in experiment [1] is 9.2 µM (active); in experiment [2], 5.55 µM (active); in experiment [3], 13.2 µM (active). Besides, the call in experiment [4] and in experiment [6] was inactive.

`CCCCCCCC1CCC(=O)O1` (stereo not drawn): the AC50 in experiment [1] is 46.4 µM (active). The compound was classed as inactive in experiment [2], in experiment [3], in experiment [8], in experiment [9], in [5] and in [6]. Also, the compound was called inactive in experiment [7] and in experiment [10].

Regarding `COc1cc2c(c(OC)c1OC)-c1ccc(OC)c(=O)cc1[C@@H](NC(C)=O)CC2`, the outcome in [11], in experiment [12], in [13], in [14], in [8] and in [9] was inactive. Also, the result in experiment [5], in [6] and in experiment [7] was inactive. In [10], the AC50 was 34 µM (active).

For `COCc1nnc(-c2ccc[n+]([O-])c2)n1-c1c(Cl)c(Cl)cc2[nH]c(=O)c(=O)[nH]c12`, the outcome in experiment [14], in experiment [8], in experiment [9], in [6] and in [10] was inactive.

On to `c1ccc(C(O[C@@H]2CCCN(CCc3ccc4c(c3)OCO4)C2)c2ccccc2)cc1`, for which the call in [8], in experiment [9], in [6], in [7] and in [10] was inactive.

For `CCc1cccc(CC)c1N`, the call in experiment [11], in [12], in experiment [13], in [14], in [6] and in experiment [7] was inactive.

On to `CC[C@H](C)C(=O)O[C@H]1C[C@H](O)C=C2C=C[C@H](C)[C@H](CC[C@@H](O)C[C@@H](O)CC(=O)O)[C@H]21`, for which the result in experiment [8], in experiment [9], in experiment [6] and in [10] was inactive.

Take `Cn1c(=O)c2[nH]cnc2n(C)c1=O`: the outcome in experiment [8], in experiment [9], in experiment [6] and in experiment [10] was inactive.

Regarding `CCCCOC(=O)c1ccccc1`, the compound was called inactive in [11], in experiment [12], in [14], in experiment [6] and in [7].

Consider `Nc1ccn([C@@H]2O[C@H](CO)[C@@H](O)[C@@H]2O)c(=O)n1`, for which the outcome in [5] and in [6] was inactive.

As to `COc1cc(C(C)C)c2c(c1)S(=O)(=O)N(COc1cc(=O)n3cccc(OCCN4CCCCC4)c3n1)C2=O`, in [11], the AC50 is 5.14 µM (active). Also, the outcome in experiment [12], in [13], in experiment [14], in experiment [8], in experiment [9] and in experiment [5] was inactive. For the same compound, the result in experiment [6] and in experiment [10] was inactive.

`CCCCCCCCCCCCCCCCOS(=O)(=O)O`: the AC50 in experiment [15] is 44.5 µM (active). For the same compound, the compound was called inactive in [11], in [5] and in experiment [6].

`OCCOCCOCCO`: the call in [11], in [12], in experiment [14], in experiment [5] and in experiment [6] was inactive.

On to `NC(=O)NN=Cc1ccc([N+](=O)[O-])o1`, for which the AC50 in experiment [1] and in [3] was 50 µM (active) in each case. For the same compound, the call in experiment [2], in [4] and in experiment [6] was inactive.

Regarding `OCc1ccccc1`, the result in [11], in experiment [13], in experiment [8], in experiment [9], in experiment [5] and in experiment [6] was inactive. Further, the call in experiment [7] and in [10] was inactive.

As for `FC(F)C(F)(F)COCC1CO1` (stereo not drawn), the AC50 in [15] is 19.8 µM (active).

Turning to `Cc1nc(-c2ccccn2)ncc1C(=O)Nn1cc(C)c2cc(F)ccc21`, the result in [11], in experiment [14], in [6] and in [7] was inactive.
